Measurements reported in PubChem BioAssay (NCATS).
Records with an inconclusive call do not appear. The source made the active and inactive calls. The call rests on the fitted dose curve; in most records, active means well fitted curve in the direction sought with a large enough effect; inconclusive means small, poorly fitted or top-dose-only effect, or another doubt; inactive means no such curve, though single readings can be large; an effect the other way counts as inactive or inconclusive.

Tests used:
[1] = qHTS Screen of the MIPE 4.0 Collection Against Ewings Sarcoma (RDES) (AID 1259252); further: nearly all actives have a fitted effect of over 35% in size; further: potency means the concentration at half of the fitted maximal effect
Outline: (§1)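 Log-phase cells in RPMI with 5% FBS attached for 4 h, then received compounds as a titration for 48 h at 37C, 5% CO2. Viability was read by CellTiter-Glo luminescence and normalized to DMSO and no-cell wells.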

[2] = qHTS Screen of the MIPE 4.0 Collection Against Ewings Sarcoma (TC71) (AID 1259253); further: nearly all actives have a fitted effect of over 40% in size; further: potency means the concentration at half of the fitted maximal effect
Outline: as §1

[3] = qHTS Screen of the MIPE 4.0 Collection Against Ewings Sarcoma (EW8) (AID 1259255); further: nearly all actives have a fitted effect of over 35% in size; further: potency means the concentration at half of the fitted maximal effect
Outline: as §1

[4] = qHTS Screen of the MIPE 4.0 Collection Against Ewings Sarcoma (TC32) (AID 1259256); further: nearly all actives have a fitted effect of over 45% in size; further: potency means the concentration at half of the fitted maximal effect
Outline: as §1

[5] = qHTS assay to identify small molecule inhibitors of chordoma cells - UCH-1 (AID 1259355); further: nearly all actives have a fitted effect of over 55% in size
Outline: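 Screening used approved and investigational drugs in 15-point titration against 800 seeded cells per well. A fixed combination of auranofin with camptothecin, doxorubicin, rubitecan and topotecan followed compound addition, and growth was scored by CellTiter-Glo after 48hr.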

[6] = qHTS assay to identify small molecule inhibitors of chordoma cells - UCH-2 (AID 1259356); further: series mostly up to about 46 µM

Measured: Potency

Cn1c(=O)c2c(ncn2CC(O)CO)n(C)c1=O (stereo unspecified)
inactive: all assays above

COC(c1ccccc1)(c1ccccc1)[C@H](Oc1nc(C)cc(C)n1)C(=O)O
inactive: all assays above

C[C@]12C=CC(=O)C=C1CC[C@@H]1[C@@H]2C(=O)C[C@@]2(C)[C@H]1CC[C@]2(O)C(=O)CO
inactive: all assays above

CCn1cc(C(=O)O)c(=O)c2cc(F)c(N3CCNCC3)cc21
inactive: all assays above

Nc1nc(N)nc(-c2cc(Cl)ccc2Cl)n1
inactive: all assays above

CCOC(=O)[C@H](CCc1ccccc1)N[C@H]1CS[C@H](c2cccs2)CN(CC(=O)O)C1=O
inactive: [5] | [6]
active: [1] 4.18 µM | [2] 5.9 µM | [3] 5.9 µM | [4] 4.18 µM

O=c1cc(O)c(Cl)c[nH]1
inactive: all assays above

CN1CCN(c2c(F)cc3c(=O)c(C(=O)O)cn4c3c2OCN4C)CC1
inactive: all assays above

O=C(O)c1cccnc1
inactive: all assays above

CC[C@H](NC(C)C)[C@H](O)c1ccc(O)c2[nH]c(=O)ccc12
inactive: all assays above

CCN[C@H]1C[C@H](C)S(=O)(=O)c2sc(S(N)(=O)=O)cc21
inactive: all assays above

CCCc1nc(C)c2c(=O)[nH]c(-c3cc(S(=O)(=O)N4CCN(CC)CC4)ccc3OCC)nn12
active: [1] 7.43 µM | [2] 8.33 µM | [3] 3.72 µM | [4] 9.35 µM
inactive: [5] | [6]

O=c1oc2c(O)c(O)cc3c(=O)oc4c(O)c(O)cc1c4c23
inactive: all assays above

Cc1cc(NS(=O)(=O)c2ccc(N)cc2)no1
inactive: all assays above

CC(C)(C)C(=O)OCOP(=O)(COCCn1cnc2c(N)ncnc21)OCOC(=O)C(C)(C)C
active: [1] 0.372 µM | [2] 0.833 µM | [3] 0.209 µM
inactive: all other assays above

O=S(=O)(O)CCS
inactive: all assays above

C[C@@H]1CN(c2c(F)c(N)c3c(=O)c(C(=O)O)cn(C4CC4)c3c2F)C[C@H](C)N1
inactive: all assays above

S=P(N1CC1)(N1CC1)N1CC1
inactive: [5] | [6]
active: [1] 16.6 µM | [2] 16.6 µM | [3] 6.62 µM | [4] 2.64 µM

Nc1nc(F)nc2c1ncn2[C@@H]1O[C@H](CO)[C@@H](O)[C@@H]1O
active: [1] 0.59 µM | [2] 0.372 µM | [3] 0.469 µM | [4] 1.32 µM
inactive: [5] | [6]

O=C(O)c1cn(C2CC2)c2cc(N3CCNCC3)c(F)cc2c1=O
inactive: all assays above

Cc1ncc([N+](=O)[O-])n1CCO
inactive: all assays above

CNC1CCCN(c2c(F)cc3c(=O)c(C(=O)O)cn(C4CC4)c3c2OC)C1 (stereo unspecified)
inactive: [5] | [6]
active: [1] 14.8 µM | [2] 18.7 µM | [4] 20.9 µM

CCC(=O)O[C@]1(C(=O)CCl)[C@@H](C)C[C@H]2[C@@H]3CCC4=CC(=O)C=C[C@]4(C)[C@@]3(F)[C@@H](O)C[C@@]21C
not listed: [5]
inactive: all other assays above
